ChEMBL document CHEMBL4296182, “CO-ADD screening of NIH NCI Diversity Set V”
For part of these data: Results with a measured potency or affinity are listed apart.

What was measured:
Staphylococcus aureus = assay: Antibacterial activity against Staphylococcus aureus MRSA ATCC 43300 (CO-ADD:GP_020); MIC in CAMBH media using NBS plates, by Resazurin F(560/590); format: functional; details: Concentration 20 uM, ASSAY_TEST Inhibition of Bacterial Growth, detection method Resazurin, Fluorescence (ex560/em590), MEDIA CAMHB, plate type 384well, CORNING #3640, time 18 hr
Acinetobacter baumannii = assay: Antibacterial activity against Acinetobacter baumannii ATCC 19606 (CO-ADD:GN_034); MIC in CAMBH media using NBS plates, by Resazurin F(560/590); format: functional; details: Concentration 20 uM, ASSAY_TEST Inhibition of Bacterial Growth, detection method Resazurin, Fluorescence (ex560/em590), MEDIA CAMHB, plate type 384well, CORNING #3640, time 18 hr
Escherichia coli = assay: Antibacterial activity against Escherichia coli ATCC 25922 (CO-ADD:GN_001); MIC in CAMBH media using NBS plates, by Resazurin F(560/590); format: functional; details: Concentration 20 uM, ASSAY_TEST Inhibition of Bacterial Growth, detection method Resazurin, Fluorescence (ex560/em590), MEDIA CAMHB, plate type 384well, CORNING #3640, time 18 hr
Klebsiella pneumoniae = details: Concentration 20 uM; ASSAY_TEST Inhibition of Bacterial Growth; detection method Absorption (OD600); MEDIA CAMHB; plate type 384well; NBS; CORNING #3640; time 18 hr
Candida albicans = details: 20 µM
Cryptococcus neoformans = details: Concentration 20 uM; ASSAY_TEST Inhibition of Fungal Growth; detection method Resazurin; Absorption (OD600-OD570); plate type 384well; NBS; CORNING #3640

| SMILES | Inhibition (Staphylococcus aureus) [%] | Inhibition (Acinetobacter baumannii) [%] | Inhibition (Escherichia coli) [%] | Inhibition (Klebsiella pneumoniae) [%] | Inhibition (Candida albicans) [%] | Inhibition (Cryptococcus neoformans) [%] |
| --- | --- | --- | --- | --- | --- | --- |
| N=C(N)N/N=C/c1c(Cl)cccc1Cl [GUANABENZ] | 5.03 | -12.8 | 13.45 | 13.62 | -0.73 | -12.66 |
| CCC1CN1P(=O)(Oc1ccc(Cl)cc1)N1CC1CC (centres undefined) | 5.27 | -3.62 | 11.85 | 2.63 | 4.31 | -4.87 |
| CN1C(=O)NC(=O)C(/N=N/c2ccc(Cl)cc2)C1=O (centres undefined) | 11.94 | 12.18 | 3.45 | 13.9 | 1.14 | -3.1 |
| O=P(OC1=CCCCC1)(c1ccccc1)c1ccccc1 | 2.77 | -7.09 | 6.17 | 9.43 | 4.11 | -2.72 |
| CCC1CCC(C)N(N=O)C1 (centres undefined) | -0.88 | -14.6 | 6.08 | 7.29 | -0.7 | -1.16 |
| O=C1CN=C(c2ccc[nH]2)c2cc(Cl)ccc2N1 | 5.67 | 14.08 | -2.95 | 17.48 | 0.21 | -5.64 |
| Cn1cc(C=O)c2nccnc21 | 0.99 | -3.72 | -9.44 | 3.85 | 1.67 | 2.98 |
| O=C(CF)N(O)c1ccc(/C=C/c2ccccc2)cc1 | -10.86 | -11.91 | 10.97 | 1.67 | 12.6 | -7.92 |
| Cc1c(C(=O)c2ccccc2)c2ccccc2n1C | 14.29 | -0.59 | 13.79 | 4.42 | 1.53 | -16.28 |
